Results reported in PubChem BioAssay AID1053193 (Broad Institute, 2014).
Activity calls are given as the source filed them.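 Rule for the calls: active = cell killing, with a fitted half-maximal concentration at or below twice the top valid dose tested; inconclusive = flat curve losing 30 to 70% signal, or unreliable fit; inactive = effect in the rising direction, plus the rest.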

Assay: A549 cell cytotoxicity, dose response, cytotoxicity control, CellTiter-Glo luminescence, 72 h, dry powder (AID 1053193)
Conditions: A549 viability, CellTiter-Glo ATP luminescence; series mostly up to 50 µM

SMILES	outcome
O=C(O)C1CCN(c2nc(-c3ccccc3)c3cc(Br)ccc3n2)CC1	inactive
Cc1cccc(NC(=O)NCc2ccc3c(c2)cc(C)n3C)c1	inactive
CCc1cccc2c1NC1(CCCC1)CC2C (stereo not given)	inactive
Cc1cc2cc(CNC(=O)Nc3ccc(Cl)c(Cl)c3)ccc2n1C	inactive
OCc1ccc(-c2nn(Cc3ccccc3)c3ccccc23)o1	inactive
COc1cc(CC2C(=O)Nc3ccccc32)cc(C)c1O (stereo not given)	inactive
O=C(c1c(F)cccc1F)N(Cc1ccccc1)Cc1ccccc1	inactive
Cc1cc2ccccc2n1CCNC(=O)COc1ccc2ccccc2c1	inactive
Cc1ccc(S(=O)(=O)NCc2ccc3c(c2)cc(C)n3C)cc1	inactive
Cc1ccc(CSc2nc3[nH]ncc3c(=O)[nH]2)cc1	inactive
CNc1ccccc1C(C)(C)c1cc(-c2cccc(OC)c2)no1	inactive
Cc1cc(C)c(S(=O)(=O)NCCn2c(C)cc3ccccc32)c(C)c1	inactive
COc1ccc(Nc2ccccc2N)cc1	inactive
Cc1cc2cc(CNC(=O)Nc3cccc(Cl)c3)ccc2n1C	inactive
CCc1ccc(-n2c(=S)sc3c(=O)n(-c4ccccc4C)c(SCC(=O)O)nc32)cc1	inactive
